Source: PubChem BioAssay (Tox21)
Records with an inconclusive call do not appear. Calls of active or inactive are those of the source. Unless noted, the call rests on the fitted dose curve; in most records, active means well fitted curve in the direction sought with a large enough effect in the repeat runs; inconclusive means weak or mixed curves; inactive means no such curve, though single readings can be large; an effect the other way counts as inactive or inconclusive.

Experiments:
[1] = qHTS assay to identify small molecule agonists of the peroxisome proliferator-activated receptor delta (PPARd) signaling pathway - cell viability counter screen (AID 743211); settings: PPARd-bla HEK293H viability, CellTiter-Glo luminescence, 17 h; series mostly up to 62.6 µM; further: nearly all actives have a fitted effect of over 55% in size
How it was run: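 qHTS cell viability: PPARd-bla HEK293H; 17 h cpd, 37C; CellTiter-Glo, luminescence at 30 min RT.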

[2] = qHTS assay to identify small molecule antagonists of the peroxisome proliferator-activated receptor delta (PPARd) signaling pathway - cell viability counter screen (AID 743213); settings: PPARd-bla HEK293H viability, CellTiter-Glo luminescence, 17 h; series mostly up to 62 µM; further: nearly all actives have a fitted effect of over 50% in size
How it was run: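 Luminescence from CellTiter-Glo, added after the bla read and incubated 30 min at room temperature, gives viability of HEK293H PPARd-bla cells exposed to compounds for 17 h at 37 C with 300 nM L165041.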

[3] = molecular target: Bile acid receptor (Homo sapiens) (UniProt Q96RI1); experiment: qHTS assay to identify small molecule antagonists of the farnesoid-X-receptor (FXR) signaling pathway (AID 743217; active means well fitted inhibition curve with a large enough effect in the signal ratio in the repeat runs, not every such curve was filed as active; the % refers to the signal ratio); settings: HEK293T FXR-UAS-bla, beta-lactamase ratio, CDCA-stimulated, 16 h; series mostly up to 62.6 µM
Bile acid receptor (Homo sapiens), sequence (Q96RI1 whole entry, looked up): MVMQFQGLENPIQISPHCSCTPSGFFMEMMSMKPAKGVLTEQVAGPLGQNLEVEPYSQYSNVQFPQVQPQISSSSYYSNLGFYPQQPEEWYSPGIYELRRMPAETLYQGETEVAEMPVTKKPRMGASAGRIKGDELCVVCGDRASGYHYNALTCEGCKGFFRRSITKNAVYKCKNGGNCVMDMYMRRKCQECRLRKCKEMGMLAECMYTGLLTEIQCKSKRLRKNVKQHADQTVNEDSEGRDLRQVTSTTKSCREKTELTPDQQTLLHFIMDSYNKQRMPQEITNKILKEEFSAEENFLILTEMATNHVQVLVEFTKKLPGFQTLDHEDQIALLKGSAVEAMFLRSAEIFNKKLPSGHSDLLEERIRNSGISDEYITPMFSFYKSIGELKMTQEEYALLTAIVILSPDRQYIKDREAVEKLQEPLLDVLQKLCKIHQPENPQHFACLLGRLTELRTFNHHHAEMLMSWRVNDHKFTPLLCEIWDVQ
How it was run: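 Cells carrying a UAS-driven beta-lactamase reporter (GeneBLAzer FXR-UAS-bla HEK 293T) were plated and rested 5 h at 37 °C. Compounds in DMSO were added alongside chenodeoxycholic acid agonist at 50 uM final and left 16 h at 37 °C before FRET substrate readout.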

[4] = qHTS assay to identify small molecule agonists of the farnesoid-X-receptor (FXR) signaling pathway - cell viability counter screen (AID 743218); settings: FXR-bla HEK293T viability, CellTiter-Glo luminescence, 16 h; series mostly up to 62.6 µM; further: nearly all actives have a fitted effect of over 45% in size
How it was run: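 Cells were seeded, left 5 h at 37 C and 5% CO2, then dosed with compound in DMSO for 16 h. After the beta-lactamase FRET read, CellTiter-Glo was added and luminescence measured 30 min later.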

[5] = molecular target: Bile acid receptor (Homo sapiens) (UniProt Q96RI1); experiment: qHTS assay to identify small molecule agonists of the farnesoid-X-receptor (FXR) signaling pathway (AID 743220; active means well fitted activation curve with a large enough effect in the signal ratio in the repeat runs, not every such curve was filed as active; the % refers to the signal ratio); settings: HEK293T FXR-UAS-bla, beta-lactamase FRET ratio, 16 h; series mostly up to 62.6 µM
How it was run: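 FXR-UAS-bla HEK 293T cells carrying a UAS-driven beta-lactamase reporter were plated for 5 h at 37C/5% CO2, then exposed to DMSO-dissolved Tox21 10K compounds for 16 h at 37C. A LiveBLAzer B/G FRET substrate was loaded for 2 h at room temperature before fluorescence reading.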

[6] = qHTS assay to identify small molecule antagonists of the farnesoid-X-receptor (FXR) signaling pathway - cell viability counter screen (AID 743221; active means well fitted cell-killing curve with a large enough effect in the repeat runs, not every such curve was filed as active; further: nearly all actives have a fitted effect of over 50% in size); settings: FXR-bla HEK293T viability, CellTiter-Glo luminescence, 16 h; series mostly up to 62.6 µM
How it was run: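 After a 5 h settling period, FXR-bla HEK 293T cells receive compound and chenodeoxycholic acid (50 uM final) and incubate 16 h at 37 C; CellTiter-Glo luminescence, read after 30 min at room temperature, reports cell viability.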

[7] = qHTS assay to identify small molecule agonists of the vitamin D receptor (VDR) signaling pathway - cell viability counter screen (AID 743224); settings: VDR-bla HEK293T viability, CellTiter-Glo luminescence, 16 h; series mostly up to 62.6 µM; further: nearly all actives have a fitted effect of over 50% in size
How it was run: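 Cells: VDR-bla, 2,000/well, settled 4 h. Treatment: compounds in DMSO, 16 h, 37C/5% CO2. Readout: CellTiter-Glo luminescence after 30 min RT.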

[8] = qHTS assay to identify small molecule antagonists of the vitamin D receptor (VDR) signaling pathway - cell viability counter screen (AID 743225); settings: VDR-bla HEK293T viability, CellTiter-Glo luminescence, 16 h; series mostly up to 61 µM; further: nearly all actives have a fitted effect of over 50% in size
How it was run: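 Parallel cytotoxicity test: VDR-UAS-bla HEK 293T, 3 nM (final) 1-alpha,25-dihydroxyvitamin D3 with test compound, 16 h, 37C. Endpoint is CellTiter-Glo luminescence in the same wells.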

[9] = qHTS assay to identify small molecule agonists of the NFkB signaling pathway (AID 1159509; active means well fitted curve in the direction sought with a large enough effect in the signal ratio in the repeat runs, not every such curve was filed as active; the % refers to the signal ratio); settings: NFkB-bla ME-180 cells, beta-lactamase FRET ratio, 5 h; series mostly up to 61 µM
How it was run: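 Agonist activity was read as beta-lactamase-driven FRET change (460 and 530 nm emission, 405 nm excitation) following 1.5 hr substrate loading at room temperature. Beforehand, ME-180 NFkB-bla reporter cells were treated with compounds for 5 hr at 37 C.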

[10] = qHTS assay to identify small molecule agonists of the NFkB signaling pathway - cell viability counter screen (AID 1159515; calls by dose curve; further: nearly all actives have a fitted effect of over 55% in size); settings: NFkB-bla ME-180 viability, CellTiter-Glo luminescence, 5 h; series mostly up to 61 µM
How it was run: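 Cells are seeded (2,000 NFkB-bla ME-180 per well), rested overnight, and dosed with DMSO-dissolved compounds for 5 hr at 37 C. Viability is then read by CellTiter-Glo luminescence after 30 min at room temperature.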

[11] = qHTS assay to identify small molecule agonists of the endoplasmic reticulum stress response signaling pathway (AID 1159516; active means well fitted activation curve with a large enough effect in the signal ratio in the repeat runs, not every such curve was filed as active; the % refers to the signal ratio); settings: ESRE-bla HeLa, ER stress beta-lactamase reporter, 5 h; series mostly up to 61 µM
How it was run: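 Cells are seeded at 1,500 per well and incubated overnight. Compounds in DMSO are added for 5 hr at 37 C, then beta-lactamase FRET substrate for 2 hr at room temperature, and fluorescence at 460 and 530 nm is measured.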

[12] = qHTS assay to identify small molecule agonists of the endoplasmic reticulum stress response signaling pathway - cell viability counter screen (AID 1159517; calls by dose curve); settings: ESRE-bla HeLa viability, CellTiter-Glo luminescence, 5 h; series mostly up to 61 µM
How it was run: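 Cpd-treated ESRE-bla HeLa (5 hr, 37 C) → LiveBLAzer 2 hr RT → CellTiter-Glo 30 min RT → luminescence.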

[13] = qHTS assay to identify small molecule antagonists of the retinoid-related orphan receptor gamma (ROR-gamma) signaling pathway - cell viability counter screen (AID 1159520); settings: Tet-on RORgamma CHO cells viability, ATP luminescence, 16 h; series mostly up to 92.4 µM; further: nearly all actives have a fitted effect of over 50% in size
How it was run: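 Tet-on ROR gamma CHO cells (1,000/well) were plated 4 hr, given compounds in DMSO for 2 hr at 37 C, then induced with 1 uM final doxycycline for 16 hr. Viability was read as ATP by CellTiter-Glo luminescence after 30 min.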

[14] = molecular target: Nuclear receptor ROR-gamma (Homo sapiens) (UniProt P51449); experiment: qHTS assay to identify small molecule antagonists of the retinoid-related orphan receptor gamma (ROR-gamma) signaling pathway (AID 1159521); settings: Tet-on RORgamma CHO cells, RORE-luciferase, 16 h; series mostly up to 92.4 µM
How it was run: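 Decreased RORE-driven luciferase luminescence indicates antagonism. Tet-on RORγ CHO cells received compound, then 1 uM final doxycycline 2 h later; signal read after 16 h incubation.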

[15] = qHTS assay to identify small molecule agonists of the AP-1 signaling pathway - cell viability counter screen (AID 1159525; calls by dose curve; further: nearly all actives have a fitted effect of over 55% in size); settings: ME-180 AP-1-bla cells viability, ATP luminescence, 5 h; series mostly up to 76.8 µM
How it was run: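 Each titration point was normalised to DMSO and tetra n-octyl ammonium bromide controls. The read was Cell Titer Glo luminescence after 30 min at RT, following 5 h compound exposure of ME-180 AP-1-bla cells at 37 °C.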

[16] = qHTS assay to identify small molecule agonists of the AP-1 signaling pathway (AID 1159526; calls by dose curve); settings: ME-180 (cervical carcinoma) AP-1-bla reporter, beta-lactamase FRET ratio, 5 h; series mostly up to 76.8 µM
[17] = molecular target: Vitamin D3 receptor (Homo sapiens) (UniProt P11473); experiment: qHTS assay to identify small molecule agonists of the vitamin D receptor (VDR) signaling pathway (AID 743222; calls by dose curve); settings: HEK293T VDR-UAS-bla, beta-lactamase FRET ratio, 16 h; series mostly up to 63.5 µM
Vitamin D3 receptor (Homo sapiens), sequence (P11473 whole entry, looked up): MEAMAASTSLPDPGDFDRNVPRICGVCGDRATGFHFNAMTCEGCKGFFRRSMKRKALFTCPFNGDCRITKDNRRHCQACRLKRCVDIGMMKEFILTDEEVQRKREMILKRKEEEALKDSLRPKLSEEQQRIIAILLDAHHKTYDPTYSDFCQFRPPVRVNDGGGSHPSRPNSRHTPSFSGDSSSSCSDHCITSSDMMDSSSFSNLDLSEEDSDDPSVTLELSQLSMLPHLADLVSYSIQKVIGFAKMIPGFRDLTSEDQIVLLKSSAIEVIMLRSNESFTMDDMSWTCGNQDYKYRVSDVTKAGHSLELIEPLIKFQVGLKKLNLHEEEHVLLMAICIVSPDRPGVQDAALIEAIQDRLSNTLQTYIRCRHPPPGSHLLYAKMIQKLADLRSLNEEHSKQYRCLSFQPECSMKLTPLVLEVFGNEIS
How it was run: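 Cells carrying a VDR-driven beta-lactamase reporter are seeded at 2,000 per well and rested 4 h. Compounds in DMSO are added for 16 h at 37C, and FRET substrate fluorescence is measured after 2 h at room temperature.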

[18] = molecular target: Vitamin D3 receptor (Homo sapiens) (UniProt P11473); experiment: qHTS assay to identify small molecule antagonists of the vitamin D receptor (VDR) signaling pathway (AID 743223; active means well fitted inhibition curve with a large enough effect in the signal ratio in the repeat runs, not every such curve was filed as active; the % refers to the signal ratio); settings: VDR-UAS-bla HEK293T, beta-lactamase FRET ratio, 16 h; series mostly up to 61 µM
How it was run: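 Reporter line VDR-bla; stimulus 1alpha,25-(OH)2 vitamin D3, 3 nM final; compound co-addition, 16 h 37C/5% CO2; LiveBLAzer B/G substrate 2 h RT; fluorescence intensity.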

[19] = molecular target: Peroxisome proliferator-activated receptor delta (Homo sapiens) (UniProt Q03181); experiment: qHTS assay to identify small molecule agonists of the peroxisome proliferator-activated receptor delta (PPARd) signaling pathway (AID 743212; calls by dose curve); settings: HEK293H PPARd-UAS-bla, beta-lactamase FRET ratio, 17 h; series mostly up to 62.6 µM
Peroxisome proliferator-activated receptor delta (Homo sapiens), sequence (Q03181 whole entry, looked up): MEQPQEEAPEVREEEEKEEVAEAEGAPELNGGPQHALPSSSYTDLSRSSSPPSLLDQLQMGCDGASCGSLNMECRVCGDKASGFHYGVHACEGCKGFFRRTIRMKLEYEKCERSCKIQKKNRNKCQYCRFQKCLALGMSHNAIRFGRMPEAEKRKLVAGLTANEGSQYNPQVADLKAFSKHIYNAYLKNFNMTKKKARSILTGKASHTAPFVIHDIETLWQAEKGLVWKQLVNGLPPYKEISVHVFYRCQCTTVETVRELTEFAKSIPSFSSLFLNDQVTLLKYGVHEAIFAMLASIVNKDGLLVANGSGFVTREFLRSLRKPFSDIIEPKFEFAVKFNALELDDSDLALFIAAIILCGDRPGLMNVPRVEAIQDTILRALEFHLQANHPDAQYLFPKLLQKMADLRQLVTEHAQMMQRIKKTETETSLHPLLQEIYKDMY
How it was run: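 Cells expressing a UAS-driven beta-lactamase reporter (PPARd-bla HEK293H) were given test compounds after a 5 h settle and kept at 37 C. Reporter activity was then measured as FRET fluorescence using LiveBLAzer B/G substrate.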

[20] = molecular target: Peroxisome proliferator-activated receptor delta (Homo sapiens) (UniProt Q03181); experiment: qHTS assay to identify small molecule antagonists of the peroxisome proliferator-activated receptor delta (PPARd) signaling pathway (AID 743215; active means well fitted inhibition curve with a large enough effect in the signal ratio in the repeat runs, not every such curve was filed as active; the % refers to the signal ratio;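 further: cells stimulated with agonist L165041 at 300 nM final during compound exposure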); settings: HEK293H PPARd-UAS-bla, beta-lactamase FRET ratio, antagonist, 17 h; series mostly up to 62 µM
How it was run: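 Cells: HEK293H with a UAS-driven beta-lactamase reporter responsive to PPARd. Compounds were co-added with L165041 (300 nM, final) and incubated 17 h at 37 C before a 2 h room-temperature FRET substrate step and fluorescence reading.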

Measured: outcome

CCC(=O)c1c(O)cc(O)cc1O
not listed: [17] | [18] | [19] | [20]
inactive: all other assays above

C=C(C)c1cccc(C(C)(C)N=C=O)c1
not listed: [3] | [5] | [6] | [19] | [20]
inactive: all other assays above

Cc1cc(C)c(C(=O)O)c(C)c1
not listed: [3] | [5] | [8] | [17] | [18] | [19] | [20]
inactive: all other assays above

CCCCCc1cccc(=O)o1
not listed: [1] | [7] | [8] | [18]
inactive: all other assays above

COc1c2occc2c(OC)c2c(=O)cc(C)oc12
not listed: [2] | [19] | [20]
inactive: all other assays above

CO[C@@]1(NC(=O)Cc2cccs2)C(=O)N2C(C(=O)O)=C(COC(N)=O)CS[C@@H]21
not listed: [3] | [5] | [17] | [18] | [19] | [20]
inactive: all other assays above

CN(C)CCCO[C@@H]1[C@H]2OC(C)(C)O[C@H]2O[C@@H]1C(O)CO (some centres undefined)
not listed: [3] | [5] | [6] | [7] | [19] | [20]
inactive: all other assays above

c1ccc(-c2nn[nH]n2)cc1
not listed: [19] | [20]
inactive: all other assays above

OC1(c2ccc(Cl)cc2)CCNCC1
not listed: [1]
inactive: all other assays above

CC(=O)O[C@@H]1CC2CCC1(C)C2(C)C (some centres undefined)
not listed: [19] | [20]
inactive: all other assays above

C=C(C)[C@@H]1CC=C(C)C(=O)C1
not listed: [3] | [5] | [19] | [20]
inactive: all other assays above

CC(=O)OC(C)=O
not listed: [3] | [4] | [5] | [19] | [20]
inactive: all other assays above

CC1=NN(c2ccc(S(=O)(=O)O)cc2)C(=O)C1
not listed: [3] | [5] | [18] | [19] | [20]
inactive: all other assays above

CCCCCCCCCOC(=O)c1ccccc1C(=O)OCCCCCCCCC
not listed: [1]
inactive: all other assays above

CC(C)(C)NC[C@H](O)COc1cccc2c1CCCC2=O
not listed: [3] | [5] | [19] | [20]
inactive: all other assays above

CC1OCCC1=O (centres undefined)
not listed: [3] | [5] | [6] | [17] | [18] | [19] | [20]
inactive: all other assays above
